According to PubChem BioAssay:
A number with no mark means an inactive call. For part of these data: Results with a measured potency or affinity are listed apart. Activity calls are given as the source filed them. Unless noted, how the calls were made is not given here.

What was measured:
[1] = antimalarial activity against Dd2 strain (AID 2302;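 active means growth inhibition above 50% at the single 2 µM test dose, taken to imply half-maximal potency below 2 µM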;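 further: 0% = DMSO untreated growth and 100% = chloroquine plus artemisinin killed control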); conditions: P. falciparum Dd2 in RBCs, LDH growth readout, 72 h; at 2 µM; active compounds read high
[2] = human hepatoma cell viability loss – ATP luminescence, cytotoxicity control for P. falciparum antimalarial project, primary screen (AID 2303;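 active means inhibition above 50%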;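 further: 0% = DMSO wells and 100% = digitonin-killed cells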); conditions: HepG2 viability, 24-48 h, at 10 µM, active compounds read high
[3] = target: L-lactate dehydrogenase (Plasmodium falciparum (isolate CDC / Honduras)) (UniProt Q27743); assay: PfLDH activity inhibition – cell lysate, 3D7 strain, counter-screen for P. falciparum growth inhibition project (AID 2304);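 further: 0% = vehicle and 100% = reference inhibitor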; conditions: P. falciparum 3D7 crude extract, LDH APAD/NBT absorbance; at 2 µM; active compounds read high
[4] = inhibition of 3D7 malaria parasite growth – strain 3D7 (AID 2306);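 further: 0% = DMSO wells and 100% = chloroquine plus artemisinin control wells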; conditions: P. falciparum 3D7 erythrocytic growth, LDH absorbance, 72 h; at 2 µM; active compounds read high
[5] = target: Calcium-dependent protein kinase 1 (Plasmodium falciparum (isolate 3D7)) (UniProt P62344); assay: PfCDPK1 kinase inhibitors, biochemical, TCAMS library (AID 1159585; cut-off not given, nearly all actives have IC50 up to about 0.98 µM;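 further: inhibitors leave more ATP so luminescence rises with inhibition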); conditions: recombinant PfCDPK1, Kinase-Glo ATP depletion luminescence
[6] = target: Plasmodium falciparum protein kinase 6 (PK6, PF3D7_1337100) (UniProt Q8IDW1); assay: PfPK6 kinase inhibitors, biochemical, TCAMS library (AID 1159586); conditions: recombinant PfPK6, Kinase-Glo ATP depletion luminescence
[7] = target: Protein kinase 7 (PK7), Plasmodium falciparum 3D7 (PF3D7_0213400) (UniProt Q7YTF7); assay: inhibition of Plasmodium PK7 catalytic activity – biochemical, TCAMS antimalarial set, Kinase-Glo luminescence (AID 1159587); conditions: recombinant PfPK7, Kinase-Glo ATP depletion luminescence
[8] = target: Calcium-dependent protein kinase 4 (Plasmodium falciparum (isolate 3D7)) (UniProt Q8IBS5); assay: PfCDPK4 kinase inhibitors, biochemical, TCAMS library (AID 1159588; cut-off not given, nearly all actives have IC50 up to about 0.91 µM); conditions: recombinant PfCDPK4, Kinase-Glo ATP depletion luminescence
Chain of Calcium-dependent protein kinase 4 (Plasmodium falciparum (isolate 3D7)) (Q8IBS5 whole entry, looked up): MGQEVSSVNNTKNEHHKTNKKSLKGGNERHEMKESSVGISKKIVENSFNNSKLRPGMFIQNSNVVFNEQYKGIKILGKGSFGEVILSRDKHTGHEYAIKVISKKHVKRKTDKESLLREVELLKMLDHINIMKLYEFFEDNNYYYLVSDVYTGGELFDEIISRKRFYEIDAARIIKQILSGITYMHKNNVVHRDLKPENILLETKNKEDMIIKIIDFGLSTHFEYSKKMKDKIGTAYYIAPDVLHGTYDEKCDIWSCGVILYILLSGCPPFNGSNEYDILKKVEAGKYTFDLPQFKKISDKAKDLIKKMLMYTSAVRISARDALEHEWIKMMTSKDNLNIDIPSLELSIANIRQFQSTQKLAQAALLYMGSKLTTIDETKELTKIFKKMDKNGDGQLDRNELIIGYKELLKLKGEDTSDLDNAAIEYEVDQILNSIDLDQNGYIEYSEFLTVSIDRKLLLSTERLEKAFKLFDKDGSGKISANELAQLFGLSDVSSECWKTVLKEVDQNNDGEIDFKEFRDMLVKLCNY

Chain of Calcium-dependent protein kinase 1 (Plasmodium falciparum (isolate 3D7)) (P62344 whole entry, looked up): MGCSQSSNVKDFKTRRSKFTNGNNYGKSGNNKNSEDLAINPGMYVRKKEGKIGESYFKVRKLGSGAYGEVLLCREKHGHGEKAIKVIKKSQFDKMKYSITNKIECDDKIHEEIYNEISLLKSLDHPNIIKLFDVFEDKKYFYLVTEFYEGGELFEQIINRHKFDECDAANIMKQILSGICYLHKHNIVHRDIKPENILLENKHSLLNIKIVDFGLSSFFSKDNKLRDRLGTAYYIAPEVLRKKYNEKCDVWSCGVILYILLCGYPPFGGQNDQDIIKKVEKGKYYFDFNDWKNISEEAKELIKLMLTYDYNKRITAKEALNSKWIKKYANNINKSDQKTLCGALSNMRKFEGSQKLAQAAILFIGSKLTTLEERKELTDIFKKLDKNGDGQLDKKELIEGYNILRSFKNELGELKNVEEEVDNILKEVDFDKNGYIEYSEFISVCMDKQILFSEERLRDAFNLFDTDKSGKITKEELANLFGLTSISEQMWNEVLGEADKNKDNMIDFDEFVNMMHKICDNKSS
Chain of Plasmodium falciparum protein kinase 6 (PK6, PF3D7_1337100) (Q8IDW1 1-305): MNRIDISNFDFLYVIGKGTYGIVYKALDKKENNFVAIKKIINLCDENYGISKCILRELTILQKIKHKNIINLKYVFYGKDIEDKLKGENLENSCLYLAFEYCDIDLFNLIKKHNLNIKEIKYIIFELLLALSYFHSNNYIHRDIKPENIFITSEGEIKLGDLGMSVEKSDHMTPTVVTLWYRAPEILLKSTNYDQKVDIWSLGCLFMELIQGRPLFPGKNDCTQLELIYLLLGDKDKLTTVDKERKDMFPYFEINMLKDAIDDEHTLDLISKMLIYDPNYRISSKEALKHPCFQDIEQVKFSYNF
Chain of Protein kinase 7 (PK7), Plasmodium falciparum 3D7 (PF3D7_0213400) (Q7YTF7 1-343): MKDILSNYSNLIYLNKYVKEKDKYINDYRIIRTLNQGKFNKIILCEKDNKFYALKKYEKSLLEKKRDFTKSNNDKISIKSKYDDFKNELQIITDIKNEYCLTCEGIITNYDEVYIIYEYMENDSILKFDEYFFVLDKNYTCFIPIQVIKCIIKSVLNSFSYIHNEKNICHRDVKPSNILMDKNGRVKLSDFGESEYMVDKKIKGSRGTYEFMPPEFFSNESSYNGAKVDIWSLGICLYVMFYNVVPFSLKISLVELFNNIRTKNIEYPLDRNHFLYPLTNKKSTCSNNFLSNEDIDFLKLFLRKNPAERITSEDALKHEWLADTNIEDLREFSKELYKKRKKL
Chain of L-lactate dehydrogenase (Plasmodium falciparum (isolate CDC / Honduras)) (Q27743 whole entry, looked up): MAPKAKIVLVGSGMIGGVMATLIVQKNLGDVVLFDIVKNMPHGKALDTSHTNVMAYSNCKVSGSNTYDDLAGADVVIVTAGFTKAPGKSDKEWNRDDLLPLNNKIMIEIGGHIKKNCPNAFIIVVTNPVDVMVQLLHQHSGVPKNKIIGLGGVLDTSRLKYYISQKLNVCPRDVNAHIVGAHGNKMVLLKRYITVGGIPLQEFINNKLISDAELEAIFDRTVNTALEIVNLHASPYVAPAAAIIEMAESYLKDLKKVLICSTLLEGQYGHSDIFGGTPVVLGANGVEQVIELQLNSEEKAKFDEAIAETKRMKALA

Structure (SMILES) | growth inhibition [1] | inhibition [2] | inhibition [3] | growth inhibition [4] | outcome [5] | outcome [6] | outcome [7] | outcome [8]
O=C(N[C@@H](Cc1ccccc1)CN1CCC(Oc2ccc(F)cc2)CC1)c1ccc(OCCCN2CCCCC2)cc1 | 92% (active) | 38% | 3% | 102% (active) | inactive | inactive | inactive | inactive
Clc1ncnc2scc(-c3ccc(Br)cc3)c12 | 96% (active) | -3% | -2% | 95% (active) | inactive | inactive | inactive | inactive
NC1CCCN(Cc2cccc(-c3ccc(-c4nc5ccc(C(F)(F)F)cc5[nH]4)cc3)c2)C1 (configuration not stated) | 96% (active) | 47% | -3% | 99% (active) | inactive | inactive | inactive | inactive
COc1ccc(C2CCN(CCN3CCC(NC(=O)c4cccc(-c5ccncc5)c4)CC3)CC2)c(OC)c1 | 24% | 7% | -6% | 94% (active) | inactive | inactive | inactive | inactive
CC(C)N(C(=O)CSc1nc2cc(Cl)ccc2c(=O)n1Cc1ccccc1)C(C)C | 97% (active) | -14% | -5% | 100% (active) | inactive | inactive | inactive | inactive
O=S(=O)(c1ccccc1Cl)N1CCCCC(c2ccc(C(F)(F)F)cc2)=N1 | 72% (active) | 22% | 4% | 86% (active) | inactive | inactive | inactive | inactive
Cc1ccc(S(=O)(=O)N(C)c2ccccc2C(=O)Nc2ccccc2Oc2ccccc2)cc1 | 90% (active) | 5% | 3% | 98% (active) | inactive | inactive | inactive | inactive
COC(=O)c1ccccc1COc1ccc(CC2(NC(=O)[C@H](Nc3ccc(C#N)c4ccccc34)C(C)(C)C)CCCC2)cc1 | 82% (active) | 1% | 2% | 95% (active) | inactive | inactive | inactive | inactive
CCCN(Cc1ccc(C)cc1)Cc1cc(=O)c2cc(Cl)ccc2[nH]1 | 91% (active) | 51% (active) | 4% | 86% (active) | inactive | inactive | inactive | inactive
COc1ccccc1CNC(=O)c1cc(Br)cc(N2CCN(c3ccncc3)CC2)c1 | 76% (active) | 43% | 0% | 95% (active) | inactive | inactive | inactive | inactive
CC(=O)Nc1nc(C(=O)Nc2cccc(-c3ccc(-c4nc5c(C)cccc5[nH]4)s3)c2)cs1 | 67% (active) | 14% | -2% | 101% (active) | inactive | inactive | inactive | inactive
N#Cc1ccc(OCCN(Cc2ccccc2C(F)(F)F)c2ccc(C#N)c(C(F)(F)F)c2)cc1 | 84% (active) | 69% (active) | 1% | 101% (active) | inactive | inactive | inactive | inactive
CCN(c1ccc(F)cc1)S(=O)(=O)c1cc(Br)cc2c1N(C(=O)C1CC1)CC2 | 79% (active) | -16% | 7% | 88% (active) | inactive | inactive | inactive | inactive
CC1=C(C(=O)Nc2ccccc2)C(c2ccc([N+](=O)[O-])cc2)n2ncc(C(=O)Nc3ccccc3)c2N1 (configuration not stated) | 68% (active) | 9% | -1% | 86% (active) | inactive | inactive | inactive | inactive
CCCN1CCN(c2cc(NCC)c3c4c(onc24)-c2ccccc2C3=O)CC1 | 11% | 4% | 6% | 96% (active) | inactive | inactive | inactive | inactive
C=CCc1cc(SC)ccc1Oc1ccc(N)cc1 | 2% | 12% | 4% | 96% (active) | inactive | inactive | inactive | inactive
COc1ccc(NC(=O)Nc2ccc(-c3cccc(-c4nc5ccccc5[nH]4)c3)cc2)cc1 | 41% | 44% | 3% | 99% (active) | inactive | inactive | inactive | inactive
O=C(c1cc(-c2ccco2)[nH]n1)N1CCN(S(=O)(=O)c2ccc(Cl)cc2)CC1 | 95% (active) | -5% | 2% | 96% (active) | inactive | inactive | inactive | inactive
Clc1cnc2ccc3c(c2c1CCN1CCC(NCc2cc4c(cn2)OCCO4)CC1)OCCO3 | 18% | 3% | -2% | 92% (active) | inactive | inactive | inactive | inactive
NC(N)=NN=CC(=O)Nc1ccc(Cl)c(C(F)(F)F)c1 | 0% | -6% | 0% | 100% (active) | inactive | inactive | inactive | inactive

Structure (SMILES) | growth inhibition [1] | inhibition [2] | inhibition [3] | growth inhibition [4] | outcome [5] | outcome [6] | outcome [7] | outcome [8]
CC[C@H](C)CNC(=O)c1cncc(-c2ccc(CNCC3CNCCCO3)cc2)c1 (some centres not stated) | -2% | -5% | -1% | 100% (active) | inactive | inactive | inactive | inactive
N#Cc1ccc(NC(=NC2CCN(Cc3ccccc3)CC2)Nc2ccccc2Cl)c(O)c1 | 97% (active) | 31% | 0% | 101% (active) | inactive | inactive | inactive | inactive
CCC(C)c1ccc(NC(=O)Nc2ccc(Cn3ncc(N4CCCNCC4)c(Cl)c3=O)cc2)cc1 (configuration not stated) | 31% | -6% | -2% | 83% (active) | inactive | inactive | inactive | inactive
Cc1nc(-c2cccc(Nc3nccc(NCC(O)c4cccc(F)c4)n3)c2)cs1 (configuration not stated) | 59% (active) | 39% | 1% | 98% (active) | inactive | inactive | inactive | inactive
O=S(=O)(Nc1cccc(CCN2CCC(N3CCCCC3)CC2)c1)c1cccc(C(F)(F)F)c1 | 13% | 25% | -1% | 101% (active) | inactive | inactive | inactive | inactive
OC1CCC(Nc2ccc3ncc(-c4ccc5ccccc5c4)n3n2)CC1 (configuration not stated) | 94% (active) | 52% (active) | 3% | 95% (active) | inactive | inactive | inactive | inactive
Cc1[nH]c(C)c(-c2ccc(Nc3ccc(C(F)(F)F)cn3)cc2)c(=O)c1Br | 98% (active) | 30% | -2% | 99% (active) | inactive | inactive | inactive | inactive
CCN(CC)CCCSc1ccc(-c2ccc(SCCCN(CC)CC)cc2)cc1 | 30% | 38% | -8% | 87% (active) | inactive | inactive | inactive | inactive
CCc1ccc(CN2CCC(NC(=O)c3cc(-c4ccc(N(C)C)cc4)cs3)C2)cc1 (configuration not stated) | 7% | 29% | 3% | 90% (active) | inactive | inactive | inactive | inactive
COc1ccccc1CCC(C)(C)NC(=O)CC(CCc1ccccc1)Nc1ccc(C#N)c2ccccc12 (configuration not stated) | 65% (active) | 6% | 0% | 94% (active) | inactive | inactive | inactive | inactive
CC(=O)c1c(Nc2c(C)cc(C)cc2C)oc(C)cc1=O | 83% (active) | 7% | 7% | 95% (active) | inactive | inactive | inactive | inactive
Cc1cccc2[nH]c(-c3cccc(-c4ccc(NC(=O)c5ccncc5)cc4)c3)nc12 | 74% (active) | 34% | -5% | 98% (active) | inactive | inactive | inactive | inactive
CCN(CCNS(C)(=O)=O)c1ccc(N)c(C)c1 | 11% | -4% | -4% | 91% (active) | inactive | inactive | inactive | inactive
CCNc1cc(C)nc(Nc2ccc(NC(=O)c3ccco3)cc2)n1 | 32% | 24% | -2% | 95% (active) | inactive | inactive | inactive | inactive
CNCCNCc1cccc(-c2ccc(-c3nc4c(C)cccc4[nH]3)s2)c1 | 8% | 10% | -6% | 92% (active) | inactive | inactive | inactive | inactive
O=C(NC1CCCCC1)N(Cc1cccc(-c2ccc(CNCc3ccc4c(c3)OCO4)cc2)c1)C1CCN(Cc2ccccc2)CC1 | 59% (active) | 13% | -9% | 92% (active) | inactive | inactive | inactive | inactive
CC(C)CCC[C@@H]([C@@H](CC1CCCCC1)C(=O)N[C@@H](CCCCNC(=O)OCc1ccccc1)C(=O)Nc1nccs1)N(O)C=O | 90% (active) | -4% | 3% | 98% (active) | inactive | inactive | inactive | inactive
COc1cc2nc(N[C@@H](CO)c3ccccc3)nc(NCc3ccccc3)c2cc1OC | 71% (active) | 6% | 1% | 101% (active) | inactive | inactive | inactive | inactive
COc1cc(NC(=O)c2sc(-c3ccc(Cl)cc3)cc2NC(=O)c2ccncc2)ccc1OCCN1CCCC1 | 100% (active) | 100% (active) | 3% | 100% (active) | inactive | inactive | inactive | inactive
